Results filed as inconclusive are left out. Calls of active or inactive are those of the source. How the source made its calls: active means hit-call score of the fitted dose curve at least 0.9, where 1 is the maximum; inconclusive means response in the unintended direction; inactive means score below 0.9.
Experiment: ATG_Hpa5_TRANS: Attagene TRANS-FACTORIAL HepG2 Assay for human GAL4-Hpa5 Hepatocyte Transcription Factor Basal Promoter (AID 2282975);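 further: hits are increases in reporter mRNA over DMSO baseline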
Conditions: HepG2 Attagene GAL4-Hpa5 transcription reporter
Method: ATG_TRANS is a cell-based, multiplexed-readout assay that uses HepG2, a human liver cell line, with measurements taken at 24 hours after chemical dosing in a 24-well plate.ATG_Hpa5_TRANS is one of 30 assay component(s) measured or calculated from the ATG_TRANS assay. It is designed to make measurements of mRNA induction, a form of inducible reporter, as detected with fluorescence intensity signals by Reverse transcription polymerase chain reaction (RT-PCR) and Capillary electrophoresis technology.Data from the assay component ATG_Hpa5_TRANS was analyzed into 1 assay endpoint. This assay endpoint, ATG_Hpa5_TRANS, was analyzed in the positive analysis fitting direction relative to DMSO as the negative control and baseline of activity. Using a type of inducible reporter, measures of mRNA for gain-of-signal activity can be used to understand the background control at the transcription factor-level as they relate to the gene . Furthermore, this assay endpoint can be referred to as a secondary readout, because this assay has produced multiple assay endpoints where this one serves a background control function. To generalize the intended target to other relatable targets, this assay endpoint is annotated to the background measurement intended target family, where the subfamily is internal marker.
Human liver HepG2 cells are transiently transfected with multiple reporter transcription units (MRTUs) in 6-well plates using FuGene 6 reagent (Roche; 3 ml FuGene/1 mg DNA). The MRTU constructs are regulated by a cis-regulating element (promoter). […] A major difference between the CIS and TRANS system is that in CIS activities of endogenous TFs are measured, whereas the TRANS assay evaluates changes in activities of exogenous, chimeric NR-Gal4 proteins. […] At the end of 24 hour incubation, total RNA was isolated using TriZol reagent (Invitrogen). The isolated RNA is then reverse-transcribed using oligo(dT) primer and Mo-MLV reverse transcriptase (Invitrogen) with DNAse I (Ambion) treatment for 30 min. The one-tenth of the produced cDNA was amplified by PCR using Taq DNA polymerase (Invitrogen) and two reporter sequence-specific primers. The PCR products were fluorescently labeled by primer extension with 6-arboxyfluorescein (6-FAM) 5'-labeled reporter sequence-specific primer (2 min at 95 C, 20 s at 68 C and 10 min at 72 C) and these products were digested with 5U of HpaI (New England Biolabs) for 2h at 37 C. The fragments were purified using Qiaquick PCR columns (Qiagen), analyzed on an ABI 3130xL genetic analyzer (Applied Biosystems) with peak positions identified by using a set of X-rhodamine (ROX)-labeled MapMarker1000 molecular weight standards (BioVentures). The raw capillary electrophoresis data was processed using Attagraph software (Attagene).
For `CCCN(CCC)C(=O)SCC`, the outcome was “inactive”.
With `COC(=O)c1cccc(C)c1S(=O)(=O)NC(=O)Nc1nc(OCC(F)(F)F)nc(N(C)C)n1` the outcome was “inactive”.
For `CCOC(=O)NCCOc1ccc(Oc2ccccc2)cc1`, the outcome was “inactive”.
In the case of `CCCOC(=O)c1ccc(C(=O)OCCC)nc1`, the outcome is reported as “inactive”.
For `CCOC(=O)C(C)Oc1ccc(Oc2nc3ccc(Cl)cc3o2)cc1` (stereo not drawn), the outcome was “inactive”.
With `CCNc1nc(N)nc(Cl)n1` the outcome was “inactive”.
For `CCOC(=O)[C@H](C)Oc1ccc(Oc2nc3ccc(Cl)cc3o2)cc1`, the outcome was “inactive”.
For `S=C(S)NCCNC(=S)S.[Mn+2].[S-]C([S-])=NCCN=C([S-])[S-].[Zn+2]`, the outcome was “inactive”.
With `c1ccc(Nc2ccccc2)cc1` the outcome was “inactive”.
With `N#CSCSc1nc2ccccc2s1` the outcome was “inactive”.
In the case of `CCCCCOC(=O)COc1cc(N2C(=O)C3=C(CCCC3)C2=O)c(F)cc1Cl`, the outcome is reported as “inactive”.
For `CCCN(CCC)c1c([N+](=O)[O-])cc(C(F)(F)F)c(N)c1[N+](=O)[O-]`, the outcome was “inactive”.
For `CCSC(=O)N(CC(C)C)CC(C)C`, the outcome was “inactive”.
For `COC(=O)c1ccc(I)cc1S(=O)(=O)NC(=O)Nc1nc(C)nc(OC)n1`, the outcome was “inactive”.
For `S=C([S-])NCCNC(=S)[S-].[Mn+2]`, the outcome was “inactive”.
In the case of `CN(C)C(=O)Nc1ccc(Cl)c(Cl)c1`, the outcome is reported as “inactive”.
With `COC(=O)c1c(Cl)nn(C)c1S(=O)(=O)NC(=O)Nc1nc(OC)cc(OC)n1` the outcome was “inactive”.
In the case of `CCCCC(CC)COC(=O)c1ccccc1C(=O)O` (stereo not drawn), the outcome is reported as “inactive”.
With `OB(O)O` the outcome was “inactive”.
With `Oc1ccc(C(c2ccc(O)cc2)C(Cl)(Cl)Cl)cc1` the outcome was “inactive”.
In the case of `COC(=O)CSc1cc(N=c2sc(=O)n3n2CCCC3)c(F)cc1Cl`, the outcome is reported as “inactive”.
In the case of `CCCCOCCOCCOCc1cc2c(cc1CCC)OCO2`, the outcome is reported as “inactive”.
With `CCCCOC(=O)C(C)Oc1ccc(Oc2ccc(C(F)(F)F)cn2)cc1` (stereo not drawn) the outcome was “inactive”.
With `COCCO` the outcome was “inactive”.
For `CCN(CC)C(=O)c1cccc(C)c1`, the outcome was “inactive”.
For `CCN(Cc1c(F)cccc1Cl)c1c([N+](=O)[O-])cc(C(F)(F)F)cc1[N+](=O)[O-]`, the outcome was “inactive”.
In the case of `CCCCOC(=O)[C@@H](C)Oc1ccc(Oc2ccc(C(F)(F)F)cn2)cc1`, the outcome is reported as “inactive”.
In the case of `CCOC(=O)COc1cc(-n2ncc(C(F)(F)F)c(C)c2=O)c(F)cc1Cl`, the outcome is reported as “inactive”.

Source: PubChem BioAssay (EPA / NIEHS)
